This note sets out measurements from PubChem BioAssay (Tox21).

Inconclusive results are not listed. Some compounds were tested as several samples or in several runs, with calls that do not always agree. Activity calls are given as the source filed them. Unless noted, calls follow the shape of the dose curve; as a rule, active = well fitted curve in the direction sought with a large enough effect in the repeat runs; inconclusive = weak or mixed curves; inactive = no such curve, though single readings can be large; an effect the other way counts as inactive or inconclusive.

A short description of experiment [1]: A CellTox Green Cytotoxicity Assay to monitor cytotoxicity in HepG2 cells - 8 hour (AID 1224890). Also: nearly all actives have a fitted effect of over 45% in size. Summed up:
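HepG2, 600 cells/well premixed w/ CellTox Green; 5 h settle, 37 C/5% CO2; pintool cpd add (DMSO); 37 C, 40 h; fluorescence read at 0, 8, 16, 24, 32, 40 h.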

A short description of experiment [2]: qHTS assay to identify small molecule antagonists of the estrogen receptor alpha (ER-alpha) signaling pathway using the BG1 cell line in the presence of 0.1 nM 17-beta-estradiol - cell viability counter screen (AID 1259241). Also: nearly all actives have a fitted effect of over 40% in size. Summed up: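 Cells were plated and left 24 hr, compounds in DMSO were pinned in, 17beta-estradiol was added to 0.1 nM final, and after 22 hr CellTiter-Fluor reagent was added for 30 min before fluorescence was read.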
A general note: Quantitative high-throughput screening tests each substance at several concentrations.

A short description of experiment [3]: qHTS assay to identify small molecule antagonists of the androgen receptor (AR) signaling pathway using the MDA cell line in the presence of 0.5 nM R1881 - cell viability counter screen (AID 1259242). Also: nearly all actives have a fitted effect of over 45% in size. The procedure, abridged:
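Live-cell protease fluorescence, CellTiter-Fluor, 30 min at 37C. Cells: MDA-kb2, 3,000/well, preincubated 5 hr. Compounds plus 0.5 nM R1881 final, 16 hr, 37C, 0% CO2.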

For experiment [4], the target named is Androgen receptor (Homo sapiens) (UniProt P10275). The experiment can be described thus: qHTS assay to identify small molecule antagonists of the androgen receptor (AR) signaling pathway using the MDA cell line in the presence of 0.5 nM R1881 (AID 1259243). Also: nearly all actives have a fitted effect of over 50% in size. Summed up:
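MDA-kb2, MMTV-luc (AR/GR elements); 3,000 cells/well; cpd + 0.5 nM R1881 final; 16 hr 37C, 0% CO2; ONE-Glo 30 min RT; luminescence.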

Experiment [5] addresses Estrogen receptor (Homo sapiens) (UniProt P03372). Description: qHTS assay to identify small molecule antagonists of the estrogen receptor alpha (ER-alpha) signaling pathway using the BG1 cell line in the presence of 0.1 nM 17-beta-estradiol (AID 1259244). Also: nearly all actives have a fitted effect of over 50% in size. Summed up:
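Luminescence after ONE-Glo (30 min, room temperature) measured ERE-luciferase activity in VM7Luc4E2 cells treated 22 h with compound and 0.1 nM final 17beta-estradiol as stimulator.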

Experiment [6] in a line: qHTS assay to identify small molecule HDAC inhibitors (AID 1259364).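 Also: wild-type HCT-116 cells with endogenous class I/II HDAC activity; top concentration of the series differs between compounds; nearly all actives have a fitted effect of over 45% in size.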 Summed up:
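HCT-116 (wild type), 1,500 cells/well, overnight; compound 2 hr 37C 5% CO2; HDAC-Glo I/II reagent 30 min RT; luminescence readout.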

A short description of experiment [7]: qHTS assay to identify small molecule HDAC inhibitors - cell viability counter screen (AID 1259365). Also: series mostly up to about 92 µM; nearly all actives have a fitted effect of over 50% in size. Summed up: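 Counter screen in wild-type HCT-116 cells: compounds dissolved in DMSO are pin-transferred onto overnight-plated cells and left 2hr at 37C. ATP-based CellTiter-Glo luminescence then measures viable cells.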
Experiment [8] in a line: qHTS assay to identify small molecule agonists of the sonic hedgehog signaling (Shh) pathway - cell viability counter screen (AID 1259366). Also: nearly all actives have a fitted effect of over 50% in size. Also: potency is read from the fitted curve at half-maximal effect. The procedure, abridged:
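Cells are plated at 2,000 per well and left 4hr at 37C, 5% CO2 before compound addition. After 23hr of treatment, CellTiter-Fluor reagent is added for 1hr at 37C and fluorescence is measured.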

Experiment [9] is described as follows: qHTS assay to identify small molecule antagonists of the sonic hedgehog signaling (Shh) pathway - cell viability counter screen (AID 1259367). Also: nearly all actives have a fitted effect of over 55% in size. Also: potency is read from the fitted curve at half-maximal effect. The procedure, abridged: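 CellTiter-Fluor signal in conditioned medium-stimulated 3T3 Gli1-Luc cells, 23 hr compound exposure, 37C.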
The nature of experiment [10]: qHTS assay to identify small molecule agonists of the sonic hedgehog signaling (Shh) pathway (AID 1259368; calls by dose curve;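 also: NIH/3T3-derived 3T3Gli1-Luc cells carrying a stable Gli1-driven firefly luciferase reporter; series mostly up to about 92 µM; nearly all actives have a fitted effect of over 15% in size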). Summed up: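 Read-out: firefly luciferase luminescence from a Gli1 response element reporter stably integrated in NIH/3T3-derived 3T3Gli1-Luc cells, measured 30 min at room temperature after reagent addition. Compound exposure lasted 24 hr at 37 C, 5% CO2.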
Experiment [11] concerns the target Estrogen receptor beta (Homo sapiens) (UniProt Q92731). The experiment can be described thus: qHTS assay to identify small molecule agonists of the estrogen receptor beta (ER-beta) signaling pathway (AID 1259377; active = well fitted activation curve with a large enough effect in the signal ratio in the repeat runs, not every such curve was filed as active; the % refers to the signal ratio). The procedure, abridged: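 Agonist mode cell assay in GripTite HEK293T cells expressing an ER-beta fusion that drives beta-lactamase from an Upstream Activator Sequence; 16 hr compound exposure at 37C, then 2 h LiveBLAzer B/G FRET substrate at room temperature, fluorescence read-out.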

Experiment [12] shares this target. The experiment can be described thus: qHTS assay to identify small molecule antagonists of the estrogen receptor beta (ER-beta) signaling pathway (AID 1259378; active = well fitted inhibition curve with a large enough effect in the signal ratio in the repeat runs, not every such curve was filed as active; the % refers to the signal ratio). The procedure, abridged:
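Antagonist mode: compounds added to beta-lactamase reporter HEK293T ER-beta-UAS cells stimulated with E2 (1nM final), 16 hr at 37C. LiveBLAzer B/G FRET substrate, 2 hours room temperature, fluorescence read-out.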

Experiment [13] in a line: qHTS assay to identify small molecule agonists of the androgen receptor (AR) signaling pathway in the presence of an antagonist - cell viability counter screen (AID 1259379).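 Also: MDA-kb2 human breast cancer cells carrying an MMTV luciferase reporter; series mostly up to about 92 µM; nearly all actives have a fitted effect of over 25% in size.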 Summed up:
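Viability counter screen: CellTiter-Fluor fluorescence, measured in the same wells as the luciferase read-out. MDA-kb2 cells, 3,000/well, with nilutamide at 3.0uM final and compounds at 15 concentrations, 16 hr at 37C, 0% CO2.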

Experiment [14] is described as follows: qHTS assay to identify small molecule agonists of the estrogen receptor beta (ER-beta) signaling pathway - cell viability counter screen (AID 1259380). Also: nearly all actives have a fitted effect of over 30% in size. Summed up: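 Luminescence read-out (CellTiter-Glo, 30 min, room temp) taken in the same wells as the beta-lactamase reporter assay; ER-beta-UAS-bla HEK293T cells exposed to DMSO-dissolved compounds for 16 hr at 37C in 2% charcoal-stripped FBS medium.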

The target in experiment [15] is Androgen receptor (Homo sapiens) (UniProt P10275). Description: qHTS assay to identify small molecule agonists of the androgen receptor (AR) signaling pathway in the presence of an antagonist (AID 1259381; calls by dose curve; also: nearly all actives have a fitted effect of over 15% in size). Summed up: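 Luciferase read-out (ONE-Glo, 30min room temperature) in MDA-kb2 MMTV-reporter cells; agonist mode run in presence of AR antagonist nilutamide, 3.0uM final. Compounds tested as 15-point series, 16hr exposure at 37C, 0% CO2.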

Experiment [16] is described as follows: qHTS assay to identify small molecule antagonists of the estrogen receptor beta (ER-beta) signaling pathway - cell viability counter screen (AID 1259382).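 Also: HEK293T cells carrying ER-beta-UAS-bla reporter stimulated with estradiol; series mostly up to about 92 µM; nearly all actives have a fitted effect of over 55% in size.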 Summed up: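 Luminescent ATP read-out (CellTiter-Glo, 30 min, RT) taken in the same wells as the bla reporter assay. HEK293T ER-beta-UAS-bla cells in 2% charcoal-stripped FBS were exposed to compounds with 1nM E2 for 16 hr at 37C.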

Experiment [17] in a line: qHTS assay to identify small molecule agonists or antagonists of the thyroid stimulating hormone receptor (TSHR) signaling pathway - wild type cell line counter screen (AID 1259384; calls by dose curve). Summed up:
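Counter screen in untransfected Hek293: compounds (15-point titration, triplicate) plus phosphodiesterase inhibitor Ro20-1724 added after 18 h plating; 30 min RT. Intracellular cAMP via competitive d2/cryptate immunoassay, 1 h incubation.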

The nature of experiment [18]: qHTS assay to identify small molecule phospholipidosis (PLD) inducers (AID 1259344; active = well fitted curve in the direction sought with a large enough effect; an effect the other way counts as inactive or inconclusive). Summed up: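 Accumulated phospholipid, stained red by LipidTOX during 24 h compound treatment of HepG2 cells at 37 C, is quantified from images as pit number and intensity, normalised per cell using Hoechst-stained nuclei.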
Experiment [19] is described as follows: qHTS assay to identify small molecule antagonists of the sonic hedgehog signaling (Shh) pathway (AID 1259369; calls by dose curve; also: nearly all actives have a fitted effect of over 45% in size; also: potency is read from the fitted curve at half-maximal effect). The procedure, abridged: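 Luminescence readout: firefly Luc under Gli1 response element in 3T3Gli1-Luc cells (NIH/3T3 clone). Antagonist mode, stimulation by conditioned medium; compound exposure 24hr at 37 C, 5% CO2.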
For experiment [20], the target named is Estrogen receptor (Homo sapiens) (UniProt P03372). Description: qHTS assay to identify small molecule agonists of the estrogen receptor alpha (ER-alpha) signaling pathway in the presence of an antagonist (AID 1259383; calls by dose curve; also: top concentration of the series differs between compounds; nearly all actives have a fitted effect of over 15% in size). Summed up: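 Luciferase luminescence (ONE-Glo, 30min at room temperature) measured in VM7Luc4E2 cells after 22hr compound exposure at 15 concentrations, with 10.0nM ICI-182,780 final present; cells express endogenous ER-alpha and carry four EREs upstream of luciferase.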
Sequence of Estrogen receptor (Homo sapiens) (P03372 whole entry, looked up): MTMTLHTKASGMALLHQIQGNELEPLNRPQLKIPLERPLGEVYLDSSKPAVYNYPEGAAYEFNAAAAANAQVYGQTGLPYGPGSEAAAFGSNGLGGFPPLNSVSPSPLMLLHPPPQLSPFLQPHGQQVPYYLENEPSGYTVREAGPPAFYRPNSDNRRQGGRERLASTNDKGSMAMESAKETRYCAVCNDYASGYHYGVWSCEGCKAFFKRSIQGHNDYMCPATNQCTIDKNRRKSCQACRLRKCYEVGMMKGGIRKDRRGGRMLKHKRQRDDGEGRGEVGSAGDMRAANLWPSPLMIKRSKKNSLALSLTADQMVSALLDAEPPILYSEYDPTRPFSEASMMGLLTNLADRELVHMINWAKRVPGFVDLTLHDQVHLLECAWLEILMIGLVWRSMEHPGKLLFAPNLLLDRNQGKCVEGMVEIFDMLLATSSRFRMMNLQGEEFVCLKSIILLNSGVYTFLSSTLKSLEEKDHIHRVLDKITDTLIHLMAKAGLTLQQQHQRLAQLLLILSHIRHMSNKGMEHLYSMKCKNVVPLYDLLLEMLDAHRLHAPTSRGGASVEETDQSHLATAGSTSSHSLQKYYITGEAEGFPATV

Sequence of Androgen receptor (Homo sapiens) (P10275 whole entry, looked up): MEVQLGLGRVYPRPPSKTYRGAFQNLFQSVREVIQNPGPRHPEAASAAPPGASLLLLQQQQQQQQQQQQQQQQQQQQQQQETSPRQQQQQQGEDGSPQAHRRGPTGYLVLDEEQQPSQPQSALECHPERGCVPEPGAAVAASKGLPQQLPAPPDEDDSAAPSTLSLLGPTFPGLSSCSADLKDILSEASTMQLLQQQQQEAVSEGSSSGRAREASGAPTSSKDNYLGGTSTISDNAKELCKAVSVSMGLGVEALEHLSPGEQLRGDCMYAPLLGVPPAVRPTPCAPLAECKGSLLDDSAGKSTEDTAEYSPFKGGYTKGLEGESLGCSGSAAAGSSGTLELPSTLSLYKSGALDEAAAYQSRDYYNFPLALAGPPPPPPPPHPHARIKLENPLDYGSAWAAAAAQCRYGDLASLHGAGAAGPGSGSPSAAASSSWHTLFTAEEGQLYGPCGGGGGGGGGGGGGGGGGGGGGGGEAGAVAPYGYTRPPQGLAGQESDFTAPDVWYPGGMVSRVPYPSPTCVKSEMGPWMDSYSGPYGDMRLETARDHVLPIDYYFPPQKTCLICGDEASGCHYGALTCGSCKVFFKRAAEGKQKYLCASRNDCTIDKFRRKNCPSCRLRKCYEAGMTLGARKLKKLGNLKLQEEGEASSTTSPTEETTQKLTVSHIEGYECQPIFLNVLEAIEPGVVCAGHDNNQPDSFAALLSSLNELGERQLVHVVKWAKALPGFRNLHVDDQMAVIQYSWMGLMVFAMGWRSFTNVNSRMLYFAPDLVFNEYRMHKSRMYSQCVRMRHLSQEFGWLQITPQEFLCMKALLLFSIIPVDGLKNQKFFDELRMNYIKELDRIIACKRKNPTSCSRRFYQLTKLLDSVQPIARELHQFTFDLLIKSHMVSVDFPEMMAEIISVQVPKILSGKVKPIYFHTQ
Sequence of Estrogen receptor beta (Homo sapiens) (Q92731 whole entry, looked up, the tested form may be a part): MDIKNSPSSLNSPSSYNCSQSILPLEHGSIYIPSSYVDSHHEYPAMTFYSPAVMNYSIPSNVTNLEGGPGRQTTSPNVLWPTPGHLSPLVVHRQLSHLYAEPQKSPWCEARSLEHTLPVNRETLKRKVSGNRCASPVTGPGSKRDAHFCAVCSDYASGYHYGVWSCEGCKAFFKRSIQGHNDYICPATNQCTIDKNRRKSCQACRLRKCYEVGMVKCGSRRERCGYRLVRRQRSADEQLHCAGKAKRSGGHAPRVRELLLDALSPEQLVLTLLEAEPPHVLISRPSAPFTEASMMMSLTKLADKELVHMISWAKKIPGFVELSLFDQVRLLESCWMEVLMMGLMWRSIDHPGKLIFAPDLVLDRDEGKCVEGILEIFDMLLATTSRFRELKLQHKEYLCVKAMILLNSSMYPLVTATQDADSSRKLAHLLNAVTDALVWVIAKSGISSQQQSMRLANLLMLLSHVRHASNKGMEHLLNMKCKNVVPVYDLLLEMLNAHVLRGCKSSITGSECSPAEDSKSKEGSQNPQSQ

Regarding `CC(CCO)CC(C)(C)C` (stereo not given), the call in experiment [1], in experiment [7], in experiment [10], in [16] and in experiment [17] was inactive. The Potency entry in experiment [2], in experiment [3], in experiment [4], in experiment [5], in experiment [6] and in [8] was “inactive” in each case. The Potency result in [9], in experiment [11], in experiment [12], in experiment [13], in [14] and in [15] was “inactive” in each case.

On to `CCCOC(=O)c1ccccc1`, for which the molecule was classed as inactive in experiment [1], in experiment [18], in experiment [7], in experiment [10], in experiment [16] and in experiment [17]. Moreover, the Potency entry in experiment [2], in [3], in [6], in experiment [8], in experiment [9] and in [19] was “inactive” throughout. The Potency entry in experiment [13] and in experiment [14] was “inactive” throughout.

With `CN(C)CCOC(=O)COc1ccc(Cl)cc1`, the molecule was classed as inactive in experiment [1], in [18], in experiment [7], in [10], in [16] and in experiment [17]. The Potency result in [2], in [3], in experiment [6], in [8], in [9] and in experiment [11] was “inactive” each time. Further, the Potency entry in [13] and in [14] was “inactive” each time.

As to `N[C@H](Cc1c[nH]c2ccccc12)C(=O)O`, the molecule was called inactive in experiment [1], in experiment [18], in experiment [7], in experiment [10], in experiment [16] and in [17]. Also, the Potency entry in experiment [2], in [3], in experiment [6], in experiment [8], in [9] and in [11] was “inactive” each time. Moreover, the Potency entry in experiment [12], in [13] and in experiment [14] was “inactive” each time.

As for `CC1(C)CC(N)CC(C)(CN)C1` (stereo not given), the molecule was classed as inactive in experiment [1], in experiment [7], in experiment [10], in experiment [16] and in experiment [17]. In addition, the Potency result in [2], in experiment [3], in experiment [5], in [6], in experiment [8] and in [9] was “inactive” throughout. Moreover, the Potency entry in experiment [19], in experiment [13] and in experiment [14] was “inactive” in each case.

For `C=CCCCCCCCCC(=O)O`, the molecule was called inactive in experiment [1], in [18], in [7], in [10], in experiment [16] and in experiment [17]. Moreover, the Potency result in experiment [2], in experiment [3], in experiment [6], in [8], in experiment [9] and in experiment [19] was “inactive” in each case. Also, the Potency result in experiment [11], in [13] and in experiment [14] was “inactive” in each case.

Turning to `CCCCOC(=O)c1ccc(N)cc1`, the outcome in experiment [1], in experiment [18], in [7], in experiment [10], in experiment [16] and in [17] was inactive. In addition, the Potency entry in [2], in [3], in experiment [5], in experiment [6], in experiment [8] and in experiment [9] was “inactive” throughout. Also, the Potency entry in experiment [11], in experiment [13] and in [14] was “inactive” throughout.

Turning to `C=C(C)C(=O)OCC(C)C`, the call in [1], in [7], in experiment [10], in experiment [16] and in experiment [17] was inactive. Besides, the Potency result in experiment [2], in [3], in experiment [5], in experiment [6], in experiment [11] and in experiment [13] was “inactive” each time. The Potency result in experiment [14] and in [20] was “inactive” in each case. The Potency in experiment [8] was 27.7 µM (active) and inactive; in experiment [9], 7.8 µM (active) and inactive; in experiment [19], 619 nM (active) and inactive.

With `COc1cc(OC)c(C(=O)CCCN2CCCC2)c(OC)c1`, the call in [1], in [18], in experiment [7], in experiment [10], in experiment [16] and in experiment [17] was inactive. For the same molecule, the Potency result in experiment [2], in experiment [3], in experiment [4], in experiment [6], in experiment [8] and in [9] was “inactive” in each case. For the same molecule, the Potency result in [13], in [14] and in experiment [15] was “inactive” in each case.
